Source: PubChem BioAssay (National Center for Advancing Translational Sciences (NCATS))
Pf growth 48h – P. falciparum growth inhibition at 48 hours (one generation) | P. falciparum luciferase growth in erythrocytes, 48 h | Potency, µM (titrated, usually from 28.7 µM), inactives show at the top dose activity change, negative = inhibition, usual class: inhibitors | 5.9% of 310,000 active | AID 504832; further: potency means the concentration at half of the fitted maximal effect; on the % scale 0 is the no-effect control and ±100 the full control effect
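A one-generation exposure of luciferase-tagged malaria parasites in RPMI 1640/Albumax erythrocyte culture, 37 C and 5% CO2. Inhibition is inferred from decreased luminescence after adding detection reagent.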
NS1 inh – inhibitors of influenza NS1 protein function; Potency, µM (highest dose often 46.1 µM), for inactives: top-dose activity, positive = more growth; 0.4% of 270,000 active; AID 2326; calls by dose curve; further: potency means the concentration at half of the fitted maximal effect; actives are rising curves; nearly all actives have a fitted effect of over 50% in size
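A cell-based growth assay was used: compounds that relieve NS1-induced slow growth of budding yeast raise OD600. Assay medium was yeast nitrogen base with ammonium sulphate and -URA supplement, pH 6.0, with 2% galactose.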
CHX counter – counter-screen hit for Shiga toxin inhibitors, cycloheximide; cell reporter, cycloheximide protein synthesis inhibition counterscreen; max response, %; 12% of 300,000 active; in the data active means max response mostly above about 13%, no sharp cut-off; inactive means mostly below about 14%; further: read at 38.3 µM for the half of the compounds with a filed dose; 0% is about no effect
Shiga toxin inh – inhibitors of Shiga toxin in Vero cells; Vero cells, Shiga toxin protein synthesis inhibition reporter; inhibition, % at 38.7 µM; 9.2% of 290,000 active; AID 2315; in the data active means inhibition mostly above about 28%, no sharp cut-off; inactive means mostly below about 43%; further: 0% is about no effect
Pf growth 96h – inhibits malaria parasite growth, 96 h | P. falciparum luciferase reporter growth, 96 h | Potency, µM (series often up to 28.7 µM), inactives show at the highest dose activity change, negative = inhibition, usual class: inhibitors | 6.9% of 320,000 active | AID 504834; further: potency means the concentration at half of the fitted maximal effect; on the % scale 0 is the no-effect control and ±100 the full control effect
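Cell-based qHTS: luciferase-tagged P. falciparum in erythrocytes (2% hematocrit, 0.05% parasitemia final) incubated with compounds for 96 hours, 37 C, 5% CO2; luciferase detection reagent then added and luminescence measured.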
* = called active by the depositor; ? = inconclusive; . = not tested or not shown. In the library only some 21% were active in any assay of this set; here they are far more common. Unless noted, the call rests on the fitted dose curve; in most records, active means well fitted inhibition curve with a large enough effect; inconclusive means small, poorly fitted or top-dose-only effect, or another doubt; inactive means no such curve, though single readings can be large or run the other way.

SMILES	Pf growth 48h	NS1 inh	CHX counter	Shiga toxin inh	Pf growth 96h
CN(C)S(=O)(=O)c1ccc(NC(=O)CCNC(=O)c2ccco2)cc1	20.9%	-14.2%	-1.3	-6.0	8.7%
O=C(CCC(=O)N1CCN(S(=O)(=O)c2ccc3ccccc3c2)CC1)NCC(F)(F)F	3.6%	-9.7%	-1.6	-10.5	2.2%
COc1ccc(Br)c(C(=O)OCC(=O)N2CCC(Cc3ccccc3)CC2)c1	13.1µM*	.	.	.	-6.9%
O=C(CCl)Nc1cc(S(=O)(=O)N2CCCCCC2)ccc1Cl	-12.5%	-28.1%	-1.6	-16.9	?
COc1ccc(C)cc1NC(=O)CCCN1C(=O)C(c2ccccc2)Oc2cccnc21 (centres undefined)	?	-27.8%	0.8	-1.6	19.8%
CCOc1ccc(-c2nc(CSCC(=O)NC3CCCc4ccccc43)c(C)o2)cc1 (centres undefined)	.	9.0%	5.7	13.0	13.1µM*
Oc1ccccc1/C=N/Nc1ncc(Br)cn1	2.08µM*	-5.5%	65.8*	74.2*	-102.0%
Cc1ccc(C(=O)NCC(=O)OC(C)C(=O)NC2CCCc3ccccc32)cc1 (centres undefined)	32.4%	.	.	.	49.3%
CCn1c(=O)c(C(=O)NCCCO)c(O)c2ccccc21	-20.3%	-80.2%	-1.5	-10.1	15.3%
CN(C)CCN(C(=O)c1ccc2ccccc2c1)c1nc2cc3c(cc2s1)OCCO3	37.1%	-36.1%	39.1*	81.9*	59.9%
O=C1C2C3C=CC(C3)C2C(=O)N1c1cccc2cccnc12 (centres undefined)	0.1%	6.7%	-3.6	18.6	5.86µM*
CC1CN(C(=O)/C=C/c2ccc(SC(F)F)cc2)CC(C)O1 (centres undefined)	-22.4%	-2.6%	6.5	1.1	-15.2%
COc1ccc([C@H]2C=C3CN(C(=O)OC(C)(C)C)S(=O)(=O)[C@H]3C[C@H]2OC(=O)c2cccs2)cc1	?	8.6%	1.7	8.5	-2.4%
Nc1ccc(S(=O)(=O)Nc2nccc(/C=C/c3ccc([N+](=O)[O-])cc3)n2)cc1	24.3%	3.2%	-4.5	-4.1	99.7%
O=C(Cn1nnc(-c2ccc(Cl)cc2)n1)NC1CCS(=O)(=O)C1 (centres undefined)	2.2%	.	.	.	-5.4%
CSCCC(NC(=O)c1ccccc1Cl)C(=O)N1CCCCC1 (centres undefined)	1.9%	.	.	.	-24.9%
COC(=O)c1ccc(OCC(=O)Nc2nn(-c3ccccc3)nc2C(N)=O)cc1	19.5%	0.8%	1.1	-6.4	1.3%
CCc1cccc2c(C(=O)COC(=O)c3nccnc3N)c[nH]c12	-1.5%	.	.	.	3.4%
CCc1ccc(S(=O)(=O)/N=C2/C=C(Sc3ncn[nH]3)C(=O)c3ccccc32)cc1	2.94µM*	-35.1%	18.5*	48.6*	4.15µM*
CN(C)c1ccc(-c2nc3ccccc3c(=O)[nH]2)cc1	-14.1%	-9.6%	36.1*	37.5*	67.5%
O=C(CSc1ccc(Cl)cc1)N1N=CCC1c1ccccc1 (centres undefined)	?	-38.0%	14.5	72.6*	-11.5%
Cc1cc(NS(=O)(=O)c2ccc(NC(=O)COc3ccccc3[N+](=O)[O-])cc2)no1	0.0%	1.6%	-0.7	-10.3	?
C/C(=C\c1ccc(Br)cc1)C(=O)c1c(C)cc(C)[nH]c1=O	14.7%	9.9%	1.1	-5.1	10.4µM*
O=C(Nc1ccccc1)c1csc(-c2ccccc2)n1	25.9%	-35.4%	26.1*	42.8*	12.3%
COC(=O)C1=NN(c2ccccc2)C2(S1)S/C(=C\c1ccccc1)C(=O)N2c1ccccc1 (centres undefined)	13.1µM*	1.7%	-2.9	-18.3	.
SMILES	Pf growth 48h	NS1 inh	CHX counter	Shiga toxin inh	Pf growth 96h
COc1cc(-c2nnn(CC(=O)NC3CCS(=O)(=O)C3)n2)ccc1OCc1ccccc1 (centres undefined)	40.0%	-3.4%	16.9*	44.4*	216.9%
CCOC(=O)C(=Cc1ccc(OCc2ccc([N+](=O)[O-])cc2)c(OC)c1)C(=O)OCC	?	-3.0%	43.3*	27.5	?
C=C1CCC(O)C/C1=C/C=C1\CCC[C@]2(C)[C@@H]([C@H](C)/C=C/[C@H](C)C(C)C)CC[C@@H]12 (some centres undefined)	-17.7%	.	.	.	?
Cc1ccc(C(=O)CNc2ccccc2)cc1	32.8%	-46.8%	34.0*	47.0*	44.7%
CCCCc1n(CC(=O)c2ccc(Cl)cc2)c2ccccc2[n+]1C	1.17µM*	.	-2.2	-19.3	?
CC(=O)c1cccc(NC(=O)Cc2coc3cc4c(cc23)CCC4)c1	7.0%	-10.8%	1.1	20.6	12.1%
